Activity calls are given as the source filed them. How the source made its calls: active means hit-call score of the fitted dose curve at least 0.9, where 1 is the maximum; inactive means score below 0.9.
Experiments:
[1] = ATG_CRE_CIS: Attagene CIS-FACTORIAL HepG2 Assay for human cAMP Responsive Element (CRE) binding protein 3 (AID 2282926); details: HepG2 CRE cis-reporter, Attagene multiplexed mRNA; actives raise or lower the signal
Procedure, shortened: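 Liver-derived HepG2, transfected with a CRE-containing reporter panel, exposed 24 h; transcript levels sized and quantified by capillary electrophoresis of labelled amplicons; signal changes either way referenced to vehicle.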

[2] = ATG_CMV_CIS: Attagene CIS-FACTORIAL HepG2 Assay for human CMV (Internal Marker) (AID 2282928); details: HepG2 CMV promoter reporter, transcription factor profiling; actives raise or lower the signal;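 further: endpoint acts as a background internal control marker rather than a target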
Procedure, shortened: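 Readout: fluorescent reporter cDNA fragments separated by capillary electrophoresis after RT-PCR and HpaI cut. Cells: HepG2 carrying transfected cis-promoter reporter constructs, dosed 24 h. Endpoint serves as background internal-marker control, fit bidirectionally versus DMSO.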

[3] = ATG_DR4_LXR_CIS: Attagene CIS-FACTORIAL HepG2 Assay for human Liver X Receptor (LXR), DR4 submotif (AID 2282929); details: HepG2 Attagene DR4 cis-reporter, mRNA transcription; actives raise or lower the signal
Procedure, shortened: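 Transiently transfected HepG2 liver cells; cis-regulated reporters; 24 h dosing. RT-PCR plus CE read-out of reporter mRNA. DMSO baseline, bidirectional curve fitting.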

[4] = ATG_AP_1_CIS: Attagene CIS-FACTORIAL HepG2 Assay for human Activator Protein 1 (AP-1) (AID 2282931); details: HepG2 Attagene cis-factorial AP-1 reporter mRNA; actives raise or lower the signal
Procedure, shortened: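 We transfected HepG2 cells transiently with a set of cis-regulated reporter transcription units, dosed them for 24 h, and quantified reporter mRNA via RT-PCR and capillary electrophoresis, scoring gain or loss of signal relative to DMSO.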

[5] = ATG_AP_2_CIS: Attagene CIS-FACTORIAL HepG2 Assay for human Activator Protein 2 (AP-2) (AID 2282932); details: HepG2 AP-2 cis-reporter, Attagene transcription factor profiling; actives raise or lower the signal
Procedure, shortened: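 Endogenous transcription factor activity is reported through transfected multiplex reporter constructs in HepG2, after 24 h of compound exposure. Transcripts were quantified by RT-PCR and capillary electrophoresis of fluorescent fragments. Bidirectional fit against DMSO.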

[6] = ATG_BRE_CIS: Attagene CIS-FACTORIAL HepG2 Assay for human Bone Morphogenetic Protein (BMP) Response Element (BRE) (AID 2282933); details: HepG2 BMP response element reporter, Attagene transcription factor profiling; actives raise or lower the signal
Procedure, shortened: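 Read-out: reporter mRNA induction quantified by RT-PCR and capillary electrophoresis after 24 h chemical exposure of transfected HepG2 cells. Endogenous factor activity on the BMP response element; gain or loss fitted against DMSO baseline.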

[7] = ATG_E_Box_CIS: Attagene CIS-FACTORIAL HepG2 Assay for human Enhancer Box (E-box) (AID 2282936); details: HepG2 E-box cis-reporter transcription, actives raise or lower the signal
Procedure, shortened: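 E-box-driven reporter transcripts measured in transiently transfected HepG2 after 24 h exposure: RNA reverse-transcribed, PCR-amplified, fluorescently labelled, digested and resolved by capillary electrophoresis. Gain or loss relative to DMSO.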

[8] = ATG_M_61_CIS: Attagene CIS-FACTORIAL HepG2 Assay for M61 Transcription Factor (Internal Marker) (AID 2282937); details: HepG2 Attagene CIS-FACTORIAL M61 internal marker reporter; actives raise or lower the signal
Procedure, shortened: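 Multiplexed reporter mRNA assay, HepG2 human hepatoma cells, 24 h treatment. Signal: FAM-labelled, HpaI-digested RT-PCR fragments by CE. Fit: bidirectional, baseline DMSO.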

[9] = ATG_EGR_CIS: Attagene CIS-FACTORIAL HepG2 Assay for human Early Growth Response 1 (EGR1) (AID 2282938); details: HepG2 Attagene CIS-FACTORIAL EGR reporter mRNA; actives raise or lower the signal
Procedure, shortened: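 Multiplexed cis-reporter system in human hepatoma HepG2 cells, transiently transfected. Cells are dosed for 24 h; reporter transcripts are amplified, fluorescently tagged and sized by capillary electrophoresis, with DMSO as negative control.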

[10] = ATG_M_19_CIS: Attagene CIS-FACTORIAL HepG2 Assay for M19 Transcription Factor (Internal Marker) (AID 2282939); details: HepG2 Attagene CIS-FACTORIAL M19 internal marker reporter; actives raise or lower the signal
Procedure, shortened: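 Readout: fluorescent reporter-transcript fragments by capillary electrophoresis after RT-PCR. Human HepG2 liver cells carried transfected MRTU constructs reporting endogenous transcription-factor activity; exposure 24 h. Gain or loss of signal fitted relative to DMSO.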

[11] = ATG_Ets_CIS: Attagene CIS-FACTORIAL HepG2 Assay for human Erythroblast Transformation Specific (ETS) (AID 2282941); details: HepG2 ETS cis-reporter transcription, actives raise or lower the signal
Procedure, shortened: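 RT-PCR/capillary electrophoresis fluorescence read-out of reporter mRNA; HepG2 transient multi-reporter transfection; 24 h compound exposure; gain or loss of signal fitted bidirectionally relative to DMSO.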

[12] = ATG_FoxO_CIS: Attagene CIS-FACTORIAL HepG2 Assay for human Forkhead box O (FoxO) (AID 2282943); details: HepG2 Attagene cis-reporter, FoxO element, mRNA; actives raise or lower the signal
Procedure, shortened: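 Human hepatoma HepG2 cells carry transiently introduced reporter transcription units controlled by cis promoter elements. Chemical treatment lasted 24 h, and mRNA signal was compared with DMSO.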

[13] = ATG_ISRE_CIS: Attagene CIS-FACTORIAL HepG2 Assay for human Interferon Regulatory Factor 1 (IRF1) binding to an Interferon-Stimulated Response Element (ISRE) (AID 2282948); details: HepG2 ISRE cis-reporter (Attagene), mRNA transcription readout; actives raise or lower the signal
Procedure, shortened: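 Read-out: fluorescent RT-PCR products resolved by capillary electrophoresis, reporting endogenous transcription factor activity via ISRE-driven reporter mRNA in transfected HepG2 cells dosed for 24 h; gain or loss fitted relative to DMSO.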

[14] = ATG_M_06_CIS: Attagene CIS-FACTORIAL HepG2 Assay for M06 Transcription Factor (Internal Marker) (AID 2282950); details: HepG2 Attagene CIS-FACTORIAL M06 internal marker reporter; actives raise or lower the signal
Procedure, shortened: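 Terse: HepG2, transient MRTU transfection (FuGene 6), 24 h dosing; total RNA, oligo(dT) RT, PCR, FAM label, HpaI cut, capillary electrophoresis; bidirectional fit vs DMSO baseline; background-control endpoint.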

[15] = target: Paired box protein Pax-6 (Homo sapiens) (UniProt P26367); assay: ATG_Pax6_CIS: Attagene CIS-FACTORIAL HepG2 Assay for human Paired Box 6 (PAX6) (AID 2282956); details: HepG2 CIS-FACTORIAL PAX6 reporter transcription, RNA readout; actives raise or lower the signal
Paired box protein Pax-6 (Homo sapiens), sequence (P26367 whole entry, looked up): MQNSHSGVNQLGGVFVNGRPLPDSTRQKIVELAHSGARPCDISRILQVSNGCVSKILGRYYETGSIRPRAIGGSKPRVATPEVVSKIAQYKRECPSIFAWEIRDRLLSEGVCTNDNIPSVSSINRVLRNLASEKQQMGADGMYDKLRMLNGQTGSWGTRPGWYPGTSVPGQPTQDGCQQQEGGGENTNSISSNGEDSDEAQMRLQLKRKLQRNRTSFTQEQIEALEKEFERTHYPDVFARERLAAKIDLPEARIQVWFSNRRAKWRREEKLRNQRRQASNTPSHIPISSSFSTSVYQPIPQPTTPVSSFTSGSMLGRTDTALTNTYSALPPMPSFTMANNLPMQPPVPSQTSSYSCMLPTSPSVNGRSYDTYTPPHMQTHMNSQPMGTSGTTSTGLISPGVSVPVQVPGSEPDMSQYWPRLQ
Procedure, shortened: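 Readout: reporter transcript fluorescence after RT-PCR and capillary electrophoresis. Cells: HepG2, transiently transfected with cis-regulated MRTUs. Exposure 24 h. Gain or loss of signal fitted bidirectionally relative to DMSO.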

[16] = ATG_SREBP_CIS: Attagene CIS-FACTORIAL HepG2 Assay for human Sterol Regulatory Element Binding (SREBP) (AID 2282962); details: HepG2 Attagene cis-factorial SREBP reporter, mRNA; actives raise or lower the signal
Procedure, shortened: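 Readout: fluorescent reporter-transcript peaks resolved by capillary electrophoresis after RT-PCR. Cells were human HepG2 carrying transfected cis-promoter reporter constructs, dosed for 24 h. Gain or loss of signal was fitted against DMSO controls.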

[17] = ATG_TA_CIS: Attagene CIS-FACTORIAL HepG2 Assay for human TA Basal Promoter (AID 2282964); details: HepG2 Attagene CIS-factorial TA basal promoter reporter; actives raise or lower the signal
Procedure, shortened: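 Transfected HepG2, 24 h compound exposure; RNA → RT-PCR → FAM primer extension → HpaI cut → CE fluorescence. Gain/loss-of-signal fitted against DMSO negative control. Background-control readout.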

[18] = ATG_TCF_b_cat_CIS: Attagene CIS-FACTORIAL HepG2 Assay for human T-Cell-Factor with beta-catenin (TCF/b-cat) (AID 2282965); details: HepG2 TCF/beta-catenin cis-reporter transcription, actives raise or lower the signal
Procedure, shortened: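 Measured: reporter mRNA in HepG2 transiently transfected with cis-promoter reporter units, 24 h after chemical addition. Fitting was bidirectional, DMSO as negative control.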

[19] = ATG_TGFb_CIS: Attagene CIS-FACTORIAL HepG2 Assay for human Transforming Growth Factor (TGF) (AID 2282967); details: HepG2 Attagene CIS TGFb reporter, mRNA transcription; actives raise or lower the signal
Procedure, shortened: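 Readout: fluorescently labeled reporter cDNA fragments resolved by capillary electrophoresis after RT-PCR. Transfected HepG2 cells dosed for 24 h; endogenous TF activity at TGFB1-linked cis element; gain or loss fitted relative to DMSO.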

[20] = ATG_Oct_MLP_CIS: Attagene CIS-FACTORIAL HepG2 Assay for human Octamer-Binding Transcription Factor (Oct) (AID 2282993); details: HepG2 Attagene cis-factorial Oct reporter, mRNA; actives raise or lower the signal
Procedure, shortened: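 Read-out: reporter mRNA via RT-PCR plus capillary electrophoresis of 6-FAM-labelled fragments. Transiently transfected HepG2, 24 h exposure, endogenous TF activity on cis elements. Gain or loss of signal fitted relative to DMSO.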

Measured: AC50

COc1c2occc2cc2ccc(=O)oc12
active: [2] 59.2 µM
inactive: all other assays above

O=C(O)c1nc(Cl)c(Cl)c(Cl)c1Cl
inactive: all assays above

Cc1cc(C)c(S(=O)(=O)O)cc1N=Nc1cc(S(=O)(=O)O)c2ccccc2c1O
inactive: all assays above

CCCCCCCCCC/C=C/C1CC(=O)OC1=O (stereo not given)
active: [19] 100 µM
inactive: all other assays above

O=C(O)Cc1c[nH]c2ccccc12
inactive: all assays above

COC(=O)c1ccccc1
active: [19] 0.5 µM
inactive: all other assays above

CC1=NN(c2cc(Cl)c(S(=O)(=O)O)cc2Cl)C(=O)C1N=Nc1ccc(S(=O)(=O)O)cc1 (stereo not given)
inactive: all assays above

O=C(C(=O)c1ccccc1)c1ccccc1
inactive: all assays above

c1cc[c]([Bi]([c]2ccccc2)[c]2ccccc2)cc1
active: [3] 5.72 µM | [4] 58.1 µM | [19] 40.4 µM
inactive: all other assays above

COCCCN
inactive: all assays above

O=C(O)/C=C/C(=O)O
inactive: all assays above

CN(C)CCCN1c2ccccc2CCc2ccc(Cl)cc21
active: [5] 7.1 µM | [15] 11.1 µM | [16] 15.8 µM | [18] 7.29 µM
inactive: all other assays above

CC/C=C\CCCCCO
inactive: all assays above

CC=CC(=O)O
inactive: all assays above

CC(C)n1c(/C=C/[C@@H](O)C[C@@H](O)CC(=O)O)c(-c2ccc(F)cc2)c2ccccc21
active: [16] 0.284 µM
inactive: all other assays above

Reference: PubChem BioAssay (EPA / NIEHS)
